Data reported in PubChem BioAssay (NCATS).
Inconclusive results are not listed. Active and inactive are the calls of the source. Calls follow the shape of the dose curve; as a rule, active = well fitted inhibition curve with a large enough effect; inconclusive = small, poorly fitted or top-dose-only effect; inactive = flat fitted curve, though single readings scatter.

Legend:
Assay in all cases: qHTS profiling for inhibitors of Plasmodium falciparum proliferation (AID 504749); also: nearly all actives have a fitted effect of over 60% in size
Details in all cases: P. falciparum in erythrocytes, SYBR Green DNA, 72 h; series mostly up to 28.7 µM
CP192 = tested on: CP192
In short: (§1)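 Readout was DNA-dye fluorescence from lysed cultures, ex 485/em 535 nm. Parasitized red cells had grown 72 h with compound; data scaled between 0.29 uM artemisinin and DMSO wells and corrected using vehicle-only plates.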

C2A = tested on: C2A
In short: as §1

CP185 = tested on: CP185
In short: as §1

CP194 = tested on: CP194
In short: as §1

CP201 = tested on: CP201
In short: as §1

CP203 = tested on: CP203
In short: as §1

CP211 = tested on: CP211
In short: as §1

CP215 = tested on: CP215
In short: as §1

CP217 = tested on: CP217
In short: as §1

CP191 = tested on: CP191
In short: as §1

Measured: Potency

CN1C[C@@H]2C[C@H]1CN2c1cc2c(cc1F)c(=O)c(C(=O)O)cn2C1CC1
inactive: CP192

NC(=O)c1ccc([N+](=O)[O-])cc1Cl
not listed: CP191
inactive: all other assays above

CCN1CC(CCN2CCOCC2)C(c2ccccc2)(c2ccccc2)C1=O (stereo not drawn)
not listed: CP203
inactive: all other assays above

Cc1ncc(CO)c(CN)c1O
not listed: CP215
inactive: all other assays above
